Consider 39 molecules from PubChem BioAssay (NCI).

This is part of a sample that, as a whole, favours compounds with a hit. Of some 83,000 tested, about 20% had one in any assay.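 Testing used 96-well plates and a 48-hour single-concentration exposure. Example: -40 means 40% of the starting cells died.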 Unmarked numbers belong to inactive results. Activity calls are given as the source filed them. The calls were made as follows: active = growth percent below 10; inactive = the rest.

For the first test, the system named is A549/ATCC NSCLC. The test is described as follows: NCI-60 one-dose screen, 48 h (100 = growth as untreated, 0 = no growth, -100 = all killed). The note with it: 10 µM unless noted.
As for `O=C1CSC(c2c(F)cccc2Cl)N1NC(=O)C(O)(c1ccccc1)c1ccccc1` (centres undefined), the growth was 96.2%.

For the molecule `O=C1C=CC2(NN=C(c3ccccc3)N2c2cccc(Cl)c2)C(Cl)=C1` (centres undefined), the growth was 80.1%.

`Cc1ccc(N=C2CSc3nnc(-c4csc5c4CCCC5)n3N2)cc1`: the growth is 26.5%. With `Cc1cc(-c2cc(OC(=O)c3ccccc3)ccc2Cl)cc2nnc(Nc3ccc(OCCN4CCCC4)cc3)nc12`, the growth is 69.4%.

In the case of `Cc1cc(O)cc(-c2c(-c3ccnc(-c4cccnc4)c3)cnn2C)c1`, the growth is 78.1%.

A further test has as its system 786-0 renal. Described as above. The note with it: 10 µM unless noted.
Turning to `CCOc1cc2ncc(C#N)c(Nc3ccc(F)c(Cl)c3)c2cc1NC(=O)/C=C/CN(C)C`, the growth is -68.5% (active). Consider `CCN(CC)CCNC(=O)c1c(C)[nH]c(/C=C2\C(=O)Nc3ccc(F)cc32)c1C`, for which the growth was -63.8% (active). On the same count and under the same terms, as for `COc1ccc2c(CCC(c3ccccc3)c3ccccc3)c3[n+](cc2c1OC)CCc1cc2c(cc1-3)OCO2`, the figure is 14.8%; as for `C[C@@H](Oc1cc(-n2cnc3ccc(CN4CCN(C)CC4)cc32)sc1C(N)=O)c1ccccc1C(F)(F)F`, 6.39% (active); as for `CC(C)=CCc1cc2c(cc1O)C1=C(C(=O)C3=C(NCCS3(=O)=O)C1=O)C(C=C(C)C)O2` (centres undefined), 58.7%. On the same count and under the same terms, to `CC(N)C(Cc1ccc(Cl)cc1)c1ccc(Cl)cc1` (centres undefined) belongs 57.1%; to `Clc1nc(Cl)c2ncn(CC#CCn3cnc4c(Cl)nc(Cl)nc43)c2n1`, 7.75% (active). Still for that read-out and setting: to `O=C(Cc1ccc(-c2ccc(OCCN3CCOCC3)cc2)cn1)NCc1ccccc1` belongs 24.2%. Take `Cc1nc(NC(=O)N2CCC[C@H]2C(N)=O)sc1-c1ccnc(C(C)(C)C(F)(F)F)c1`: the growth is 59.5%. For `COc1ccc2c(CCCc3ccc(Cl)cc3Cl)c3[n+](cc2c1OC)CCc1cc2c(cc1-3)OCO2`, the growth is 16.5%. Regarding `Cc1c(Cn2c(C)nc3c(C(=O)O)cc(N4CCOCC4)cc32)cccc1C(F)(F)F`, the growth is 95.8%.

Regarding `COc1cc2nccc(Oc3ccc(NC(=O)C4(C(=O)Nc5ccc(F)cc5)CC4)cc3)c2cc1OC`, the growth is 13.1%. With `C=CCCCC(=O)CCC(=O)OCC1O[C@@H](O[C@@H]2C(O)[C@@H](OC(C)=O)C(C)O[C@H]2O[C@H](CC=C)CCCCC)C(O)[C@@H](OC(=O)/C(C)=C/C)[C@@H]1OC(=O)/C=C/c1ccccc1` (some centres undefined), the growth is 18.9%. In the case of `O=c1[nH]ccc2c(S(=O)(=O)N3CCCNCC3)cccc12`, the growth was 54%. For `CC1(C=O)NC(=O)NC1=O` (centres undefined), the growth is 104%. `Cc1ccc(NC(=O)c2ccc(CN3CC[C@H](N(C)C)C3)c(C(F)(F)F)c2)cc1Nc1nccc(-c2cncnc2)n1`: the growth is -54.7% (active). Take `O=C(Nc1cccc(Cl)c1)Nc1ncc(CCNc2ncnc3ccsc23)s1`: the growth is 42.1%.

Regarding `Cn1ccnc1C(=O)/C=C/c1ccc(CC(=O)Nc2ccc(Br)cc2)cc1`, the growth was 7.96% (active). `CNC(=O)c1nn(C)c2c1C(C)(C)Cc1cnc(Nc3ccc(N4CCN(C)CC4)cc3)nc1-2`: the growth was 12.3%.

On to `COc1cccc2cc(-c3nc(C4CCC(C(=O)O)CC4)n4ncnc(N)c34)[nH]c12` (centres undefined), for which the growth is -5.64% (active). `CNc1ncc2cc(-c3cc(NC(=O)NCCC(C)(C)C)c(F)cc3C)c(C)nc2n1`: the growth is 29.8%. Regarding `Cc1cc(C(=O)Nc2cc(Oc3ccc4nc(NC(=O)C5CC5)cn4n3)ccc2C)n(C)n1`, the growth was 51.9%. As to `O=C(Cc1ccc(/C=C/C(=O)c2ncc[nH]2)cc1)Nc1ccc(Br)cc1`, the growth was -27% (active). The same measure, in the same setting: to `CCc1ccc(C2=C(O)C(=O)C(c3ccc(CC)cc3)=C(O)C2=O)cc1` belongs 0.0366% (active). `CNC(=O)c1cccc2cc(Oc3ccnc4cc(OCC5(N)CC5)c(OC)cc34)ccc12`: the growth was 76.8%. Same read-out and setting: as for `CCCCN1CCCC[C@@H]1C(=O)N[C@H](C(=O)N(C)[C@H](CCc1nc(C(=O)N[C@@H](Cc2ccccc2)C[C@H](C)C(=O)OC)cs1)C(C)C)C(C)C`, the figure is 77.4%; as for `COc1cnc2c(c1)C(=O)c1c-2n(CCCN2CCC(N)CC2)c(=O)c2cc([N+](=O)[O-])ccc12`, 36.2%; as for `C=CC(=O)Nc1cc2c(Nc3ccc(F)c(Cl)c3)ncnc2cc1OCCCN1CCOCC1`, 2.4% (active). With `NC(=O)c1c(OCc2c(F)cc(Br)cc2F)nsc1NC(=O)NCCCCN1CCCC1`, the growth is -57.2% (active). Turning to `CCc1nc2ccc(Cc3ccc(C(=O)NO)cc3)cc2c(=O)n1CCc1ccccc1`, the growth is -58.3% (active). For the molecule `Cc1cc(N(CCNc2ccnc3cc(Cl)ccc23)Cc2ccc3c(c2)OCO3)nc(N2CCN(C)CC2)n1`, the growth was -6.41% (active).

For `Cc1ccc2oc(=O)cc(-c3cc(-c4cc5ccccc5oc4=O)nc(N)c3C#N)c2c1`, the growth is 15.6%. As to `Cc1[nH]c(/C=C2\C(=O)Nc3ccc(F)cc32)c(C)c1C(=O)NC[C@H](O)CN1CCOCC1`, the growth was 35.6%. Still for that read-out and setting: to `O=C(Nc1cn[nH]c1-c1nc2ccc(CN3CCOCC3)cc2[nH]1)NC1CC1` belongs 13.6%; to `O=C1CSC(c2c(F)cccc2Cl)N1NC(=O)C(O)(c1ccccc1)c1ccccc1` (centres undefined), 97%. For the molecule `O=C1C=CC2(NN=C(c3ccccc3)N2c2cccc(Cl)c2)C(Cl)=C1` (centres undefined), the growth was 98%. As for `Cc1ccc(N=C2CSc3nnc(-c4csc5c4CCCC5)n3N2)cc1`, the growth was 32.3%. Consider `Cc1cc(-c2cc(OC(=O)c3ccccc3)ccc2Cl)cc2nnc(Nc3ccc(OCCN4CCCC4)cc3)nc12`, for which the growth is 98.9%.

As to `Cc1cc(O)cc(-c2c(-c3ccnc(-c4cccnc4)c3)cnn2C)c1`, the growth is 67.7%.
